# Compound activity as filed in PubChem BioAssay.
# Wnt act – Wnt/beta-catenin pathway activators, primary screen, cell-based, plate reader, single point. 300,000 compounds, 1.2% hits. Wnt/beta-catenin reporter cell assay, activator. activation, % at 9.35 µM. AID 743398, 2014; in the data active = activation above about 30%, passing the limit was not always enough; inconclusive = no clear call, values can overlap the other calls
# MITF act – activators of MITF-driven TRPM1 promoter reporter, primary screen, cell-based, SK-MEL-5, luciferase, single point. SK-MEL-5 TRPM1-promoter luciferase, 24 h; % of positive control, neutral wells = 0. activation, % at 12.5 µM. 300,000 compounds, 0.75% hits;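 active = mean activation of at least 80% with every replicate also reaching 80%; inconclusive = mean reaches 80% but some replicate falls short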
# esBAF inh – Bmi1 luciferase reporter increase in mESCs, primary screen, esBAF inhibitor project, mouse ES cells, Bmi1 luciferase knock-in, single point; 24 h; 100% = twice the neutral-well signal; reporter increase, % at 12.5 µM; 350,000 compounds, 2% hits; AID 602393, 2012; in the data active = activation above about 40%; inconclusive = no clear call, values can overlap the other calls;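 also: a rise in the Bmi1 reporter signal indicates esBAF inhibition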
# C2C12 statin – suppressors of statin myotoxicity in C2C12 myotubes, primary screen, cell-based, single point, plate reader. C2C12 myotubes + simvastatin, ATP luminescence, 48 h; scaled: DMSO 0, geranylgeraniol control 100. AID 602340, 2012. 330,000 compounds, 0.78% hits. rescue of ATP level, % at 7.49 µM;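 active = mean ATP rescue above about 67%, or every replicate alone reaching that limit, limit read from the data, passing the limit was not always enough; inconclusive = no clear call, values can overlap the other calls; inactive = mean under the limit and some replicate under it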;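 also: myotubes were challenged with 10 µM simvastatin during compound exposure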
# Numbers stand for hits; . = inactive; ? = inconclusive; / = not tested or not shown. Compounds with a hit are over-represented: about 3% of the library has one in this group of screens.
SMILES,Wnt act,MITF act,esBAF inh,C2C12 statin
O=c1nc2c(-c3ccccc3F)n[nH]n2c2ccccc12,35.9,/,.,/
CN(C(=O)CSc1nnc(-c2ccco2)o1)C1CCCCC1,/,.,41,.
Cc1nc(SCC(=O)N2CCNC2=O)c2ccccc2n1,.,.,.,.
Clc1ccsc1-c1ccc2ccccc2n1,38.9,.,49.2,.
CCOC(=O)/C(=N\Nc1ncnc2ccccc12)c1ccc(C)cc1,.,.,.,.
CC(C)(C)c1ccc(C(=O)O/N=C(\N)c2ccccc2)cc1,.,.,.,.
Cc1ccccc1-c1cnc2c(c1)C(=O)N([C@H](C)CO)C[C@@H](C)[C@@H](CN(C)Cc1cncnc1)O2,/,/,.,.
O=C(Cc1ccccc1)N[C@H]1C=C[C@@H](CC(=O)N2CCCCC2)O[C@H]1CO,/,/,.,.
O=C1CCCC(O)=C1N=Nc1ccc(C(=O)O)cc1,.,.,.,.
CC(NC(=O)c1ccco1)c1nc(-c2ccccc2)no1 (centres undefined),.,.,.,.
Cc1c(OCc2ccc([N+](=O)[O-])cc2)ccc2c3c(c(=O)oc12)CCC3,.,112,/,/
CCn1c(/C=C/c2c[nH]c3ccccc23)nc2ccccc2c1=O,.,114,/,/
COc1ccc(C(=O)NC(=S)NNC(=O)c2ccncc2)cc1Br,.,.,.,.
Cc1cccc(OCC(=O)Nc2ccc3c(c2)OCO3)c1C,.,/,.,/
CCCOn1c(OCC(C)C)nc2ccccc2c1=O,.,.,.,.
C[C@@H]1CN([C@@H](C)CO)C(=O)c2cccc(NS(=O)(=O)c3cccs3)c2O[C@@H]1CN(C)C(=O)Nc1ccc(C(F)(F)F)cc1,/,/,.,95.7
Cc1ccnc2nc(C(=O)OCCOc3ccccc3)nn12,/,.,.,.
O=C(Nc1ccc2c(c1)OCCO2)c1ccccc1F,.,/,.,.
C/C=C/c1ccc2c(c1)O[C@@H](CN(C)S(=O)(=O)c1ccc(C)cc1)[C@@H](C)CN([C@H](C)CO)S2(=O)=O,/,/,.,.
O=C1c2ccccc2C(=O)N1CC1=CCS(=O)(=O)C1,/,.,.,112
O=C(Nc1ccc(F)cc1F)c1ccc2nc(N3CCOCC3)sc2c1,.,/,42,.
CC(OC(=O)/C=C/c1ccc2ccccc2n1)C(=O)N(C)c1ccccc1 (centres undefined),.,.,47,.
Cc1cc(C)c2c(N)c(C(=O)Nc3ccccc3F)sc2n1,.,.,50,.
O=C(c1ccc2nc(Cc3cccc(Cl)c3)oc2c1)N1CCOCC1,.,102,/,/
COc1ccc([C@@H](C)NC(=O)c2ccc3oc(C(C)C)nc3c2)cc1,.,.,64,.
SMILES,Wnt act,MITF act,esBAF inh,C2C12 statin
COc1cnn(-c2ccccc2)c(=O)c1OC,50,/,/,/
COc1ccc(C)cc1NC(=O)CNC(=O)c1sc2ccccc2c1Cl,.,.,.,.
Cc1ccc(S(=O)(=O)Nc2ccc3c(c2)C(=O)N([C@@H](C)CO)C[C@H](C)[C@H](CN(C)Cc2ccncc2)OCCCC[C@@H](C)O3)cc1,/,/,.,/
COc1cccc(S(=O)(=O)Nc2ccc3c(c2)[C@@H]2C[C@H](CC(=O)N4CCCCC4)O[C@@H](CO)[C@@H]2O3)c1,/,/,.,.
C[C@@H]1CN([C@H](C)CO)C(=O)c2cc(NC(=O)c3ccncc3)ccc2O[C@@H](C)CCCCO[C@H]1CN(C)C(=O)c1ccncc1,/,/,.,/
c1ccc2c(c1)ncn2CCCCOc1ccc2c(c1)CCC2,/,/,.,/
COc1ccc(NC(=O)CC2C(=O)NCCN2C(=O)c2ccc(Cl)cc2)cc1 (centres undefined),.,.,.,101
Cc1cccc(NC(=O)c2ccccc2-c2ccccc2)c1,.,.,/,/
Cc1ccc(CNC(=O)c2cc(-c3ccccc3)nn2Cc2cc(C)no2)cc1,.,125,?,.
C[C@@H]1CN([C@@H](C)CO)C(=O)Cc2cc(NS(=O)(=O)c3cccs3)ccc2O[C@H]1CN(C)C(=O)Nc1cccc2ccccc12,/,/,.,.
Cc1nc(SCC(=O)O)c2oc3ccccc3c2n1,.,/,.,.
C[C@@H]1CN([C@@H](C)CO)C(=O)c2cccc(NS(=O)(=O)c3cccs3)c2O[C@H]1CN(C)C(=O)Nc1ccc(C(F)(F)F)cc1,/,/,.,.
O=C(Nc1ccc(N2CCN(C(=O)c3ccccc3)CC2)c(Cl)c1)c1ccco1,/,.,.,122
C=CCN1C(=O)C2C(C(=O)NC)C3C=CC2(O3)C1C(=O)NCc1ccc(OC)cc1 (centres undefined),/,.,.,105
C/C=C/c1ccc2c(c1)O[C@@H](CN(C)C(=O)NC1CCCCC1)[C@@H](C)CN([C@@H](C)CO)S2(=O)=O,/,/,.,110.7
O=C(Cc1ccccn1)NCC[C@@H]1CC[C@@H](NC(=O)c2ccccc2F)[C@@H](CO)O1,/,/,.,.
COc1ccc(C(=O)/C=C/Nc2ccc(C)cn2)cc1OC,/,.,60,.
S=C(Nc1ccc2nsnc2c1)N1CCCC1,.,.,81,.
COc1ccccc1-c1cc(C(=O)Nc2cccnc2)no1,/,.,.,.
CC(C)NC(=O)N(C)C[C@@H]1Oc2cc(C#C[C@@H](C)O)ccc2S(=O)(=O)N([C@@H](C)CO)C[C@H]1C,/,/,.,.
C[C@@H]1CN([C@@H](C)CO)C(=O)Cc2cc(NS(=O)(=O)c3ccc(F)cc3)ccc2O[C@H]1CN(C)CC1CC1,/,/,.,.
C[C@@H]1CN([C@H](C)CO)C(=O)c2cc(C3=CCCC3)cnc2O[C@H]1CN(C)C(=O)C1CC1,/,/,/,.
O=C(N/N=C/c1ccc2c(c1)OCO2)c1ccc2c(c1)OCCO2,.,.,/,/
O=S(=O)(c1cccs1)N1CCN(Cc2nc3ccccc3s2)CC1,36.1,/,.,.
N#C/C(=C\c1cccs1)C(=O)Nc1nccs1,56.0,?,119.2,.
SMILES,Wnt act,MITF act,esBAF inh,C2C12 statin
COc1ccc(-c2noc(-c3ccoc3C)n2)cc1,.,.,/,/
N#Cc1cnn(Cc2ccccc2)c1N,.,.,.,112
O=C(C=Cc1ccc2c(c1)OCO2)c1ccccc1,.,.,50,.
Cc1ccc(N(Cc2ccccc2)C(=O)c2cccc(S(=O)(=O)N3CC(C)OC(C)C3)c2)cc1 (centres undefined),.,.,64,.
COCC(=O)Nc1ccc2c(c1)OC[C@@H](C)N(Cc1ccccc1OC)C[C@H](C)[C@@H](OC)CN(C)C2=O,/,/,.,.
CCOc1ccc2nc(NC(=O)c3cnccn3)sc2c1,.,.,49,.
COCC(=O)Nc1ccc2c(c1)[C@H]1C[C@H](CC(=O)NCc3ccc(Cl)cc3)O[C@@H](CO)[C@H]1O2,/,/,.,.
O=C(CSc1ccccn1)c1ccc(F)cc1,/,.,.,.
CCCN1CCN(C(=O)c2ccc(Sc3ccc(C)cc3)c(NC(C)=O)c2)CC1,.,.,.,80
Cc1cc(OCCN2CCOCC2)ccc1Cl,.,.,43,.
O=c1c2cnn(-c3ccc(F)cc3)c2ncn1Cc1ccccc1,/,.,.,158
Cc1ccc(/C(N)=N/OC(=O)c2ccco2)cc1,?,/,.,.
CCOC(=O)c1nn(-c2ccc3c(c2)OCO3)cc1O,/,90,/,/
COc1ccc(CCc2nc(-c3ccc(-n4cccc4)cc3)no2)cc1,.,.,.,.
Cc1ccc(C(=O)O/N=C(\N)c2ccc(Br)cc2)cc1,/,88.7,81.9,.
CCN(CC)C1CCN(C(=O)c2cc(COc3ccccc3SC)on2)C1 (centres undefined),.,.,.,.
CCCn1nnc(NC(=O)c2ccc3ccccc3c2)n1,.,122,/,/
